This is one part of a sample in which hits are shown more often than they occur.
Dicer inh – blocks human Dicer maturation of pre-miR-21; Q9UPY3; cat-ELCCA pre-miR-21 Dicer processing, chemiluminescence; active compounds read high; z-score at 25 µM; 47,000 tested, 6% active; AID 1347074; in the data active means z-score above about 3, passing the limit was not always enough;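 further: plate controls were vehicle for no effect and no enzyme for full effect; higher signal means more uncleaved substrate so more Dicer inhibition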
* hit, by the source's call.

SMILES	Dicer inh
O=C(NCCc1c[nH]c2ccccc12)C(=O)Nc1ccc2c(c1)OCO2	0.74
COc1ccc(S(=O)(=O)Nc2cc(OC)c(Cl)cc2OC)cc1	1.34
CC(C)(C)c1ccc(-c2nc(SCC(=O)c3ccc(Cl)cc3)n[nH]2)cc1	-0.27
CCN(CC)C(=O)CSc1nnc2nnc3ccccc3n12	-0.58
COc1ccc(Br)cc1C1C(C#N)=C(N)Oc2cc(O)ccc21 (stereo unspecified)	0.58
CCOC(=O)c1cc2c(NC(=O)c3ccc(OC)cc3)c(C(=O)OCC)sc2nc1C(F)(F)F	0.26
Oc1ccc(Cc2nc3ccccc3[nH]2)cc1	0.44
N/C(=N/OC(=O)Nc1ccc(Cl)cc1)c1csc([N+](=O)[O-])c1	4.95*
CCOC(=O)C1CCN(c2sccc2[N+](=O)[O-])CC1	0.88
Nc1c(-c2n[nH]c(=S)n2-c2ccc(Cl)cc2)sc2nnc(-c3ccccc3)c(-c3ccccc3)c12	-0.48
FC(F)(F)c1ccnc(NCCNC(=S)NCCc2ccccc2)n1	2.23
Cn1c(CSCC(=O)Nc2ccccc2)nnc1SCC(=O)Nc1cccc(Cl)c1	1.12
O=C(C1=NNCC1c1c2ccccc2cc2ccccc12)c1ccc(Br)cc1 (stereo unspecified)	-0.74
O=C(Nc1ccc(S(=O)(=O)Nc2ccccc2Oc2ccc(Cl)cc2Cl)cc1)C1CC1	2.65
C=CCSC1=C(C#N)C(c2ccc(O)cc2)CC(=O)N1 (stereo unspecified)	1.08
Cc1ccc(Cl)c(Nc2ccccc2C(=O)O)c1Cl	-0.38
COCn1c(COc2ccc3ccccc3c2)nc2ccccc21	1.35
c1ccc(C2CN(Cc3ccco3)C(c3ccccc3)O2)cc1 (stereo unspecified)	3.55*
CC(C)(C)/C(O)=C/c1nc2cc([N+](=O)[O-])ccc2[nH]c1=O	0.03
CCc1c(C#N)c(SCC(=O)N2CCc3cc(OC)c(OC)cc3C2)nc2c1C(=O)CC(C)(C)C2	-1.12
O=C1CSC(c2cccnc2)N1c1c(F)cccc1Cl (stereo unspecified)	-0.05
Clc1ccc2c(c1)C1C=CCC1C(c1ccccc1)N2 (stereo unspecified)	22.9
Cc1ccc(CSc2nccc(-c3nn(-c4ccc(F)cc4)ccc3=O)n2)cc1	0.94
CC(=O)Oc1ccc(N2C(=O)C3CC(C)=C(C)CC3C2=O)cc1 (stereo unspecified)	-0.08
CC(=O)C(C)(C)OC(=O)NCCc1ccc(Cl)cc1	7.19*
SMILES	Dicer inh
COc1cccc(CN2CCN(Cc3ccccc3Br)CC2)c1OC	1.37
c1ccc2[nH]c(CCCc3nc4ccccc4[nH]3)nc2c1	2.51
O=C(Nc1ccc(F)cc1)c1cc2ccccc2o1	-0.2
O=C(Nc1ccccc1)c1cc2ccccc2o1	0.54
O=c1[nH]cc(NCc2ccccc2)c(=O)[nH]1	-10.2
OCCCc1nc2ccccc2n1CCCOc1ccc(Cl)cc1	0.7
O=C(O)c1c[nH]c2c(-c3ccccc3)c(C(F)(F)F)sc2c1=O	4.82*
CC1(C)N=C(N)N=C(N)N1c1cccc(C(F)(F)F)c1	0.13
O=C(NCC1CC1)c1ccccc1NS(=O)(=O)c1cc(Cl)c(Oc2ccc([N+](=O)[O-])cc2Cl)c(Cl)c1	3.33*
CCOC(=O)c1cc(-c2ccccc2)n(-c2ccc(N3CCOCC3)cc2)c1C	4.28*
Cc1cccc2c(=O)c(C(=O)O)c[nH]c12	0.73
COc1ccc(CCN2C(=O)CSC2=Nc2ccc(Cl)cc2C)cc1OC	2.28
Oc1ccccc1-c1nc2ccccc2[nH]1	3.18*
c1ccc(CN2CCN(Cc3c[nH]c4ccccc34)CC2)cc1	6.88*
COc1ccc(/C(O)=C2\C(=O)C(=O)N(Cc3ccncc3)C2c2cccc(Oc3ccccc3)c2)cc1 (stereo unspecified)	1.52
CCn1nc(C)c(Br)c1C(=O)O	0.12
O=c1[nH]cnc2c1ncn2COCCO	-0.53
COc1ccc(O)c(C2=NN3C(C2)c2ccccc2OC3c2ccc(O)c(OC)c2)c1 (stereo unspecified)	2.58
COc1cc2cc(OCc3cccc(C)c3)nc(C)c2cc1OC	-1.63
Nc1ccc(-c2nc3ccccc3s2)cc1	2.89
CCOc1ccc(N(C)S(=O)(=O)c2ccc(Cl)cc2)cc1	3.14*
C/C(=N\N=C(/C)c1ccc(O)cc1)c1ccc(O)cc1	-1.13
CCOC(=O)C1=C(C)Nc2nc3ccccc3n2C1c1cccc(O)c1 (stereo unspecified)	1.03
COc1ccc(NC2c3cccc4cccc(c34)C2NS(=O)(=O)c2ccc(Cl)cc2)cc1 (stereo unspecified)	0.57
COc1ccc(CN2CCN(Cc3ccc(Br)cc3)CC2)c(OC)c1	0.24
SMILES	Dicer inh
COc1ccc(CNc2ncc(-c3ccc(Br)cc3)n2C)cc1OC	-0.09
COc1ccc(/C(C#N)=C/c2cnc(-c3ccccc3)[nH]2)cc1	0.2
CCc1ccc(C2C(C(=O)OCC3CCCO3)=C(C)NC3=C2C(=O)CC(C)(C)C3)cc1 (stereo unspecified)	7.04*
COc1ncccc1C(=O)Nc1ccc(F)cc1F	-0.99
Cc1cc2n(n1)C(c1ccc(N3CCCC3)cc1)Nc1c(C)cccc1-2 (stereo unspecified)	8.81
CCN(CC)Cc1nc2ccccc2[nH]1	3.38*
O=C1CN(C(=O)c2ccccc2)C(=O)CN1C(=O)c1ccccc1	0.91
CCOC(=O)C1C(c2ccc(C#N)cc2)C(C(=O)OCC)C(O)(C(F)(F)F)NC1(O)C(F)(F)F (stereo unspecified)	1.4
COc1ccc(-c2cc(-c3ccc(OC)cc3)c3c(=O)n(C)c(=O)n(C)c3n2)cc1	3.4*
CC(c1ccco1)N(C(=O)c1sc2ccccc2c1Cl)c1ccccn1 (stereo unspecified)	-0.79
COc1c(Cl)cc(Cl)c(OC)c1C(=O)NC(=O)Nc1c(Cl)cc([N+](=O)[O-])cc1Cl	-1.03
N#C/C(=C\c1cc(Br)cs1)c1nc2ccccc2s1	-0.22
